# The list is not random: actives were taken first. Their share in the collection is about 7.9%.
# LASV entry inh = Lassa virus entry inhibition. 300,000 compounds, 1.2% hits. Lassa virus pseudotype entry inhibition, cell reporter. Potency, µM (series often up to 37.9 µM), without a hit: at the highest dose activity change, negative = inhibition, hits mostly inhibitors. AID 540256; calls by dose curve; tested in HEK293 cells; also: potency is read from the fitted curve at half-maximal effect; nearly all actives have a fitted effect of over 50% in size
# HCMV antiviral = blocks human cytomegalovirus replication | 410,000 compounds, 4.5% hits | activity change, negative = inhibition, % at 57.5 µM | HFF cells, HCMV-luciferase reporter, 72 h; active compounds read low; in the data active = activity change below about -60%; inconclusive = no clear call, values can overlap the other calls; inactive = above about -39%
#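 Cell-based, HFFs, 1000 cells/well, 16 h 37C; cpds in DMSO + HCMV-luc, MOI 1 PFU/cell; 72 h 37C; OneGlo luminescence after 5 min RT; norm. to buffer vs Salinomycin 10uM.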
# HCV inh = HCV inhibition; Huh7.5.1 HCVcc-Cre infection, luciferase reporter, 44 h; Potency, µM (titrated, usually from 41.8 µM), inactives show top-dose activity change, negative = inhibition, hits mostly inhibitors; 340,000 compounds, 3.4% hits; active = well fitted inhibition curve with a large enough effect; inconclusive = small, poorly fitted or top-dose-only effect, or another doubt; inactive = no such curve, though single readings can be large or run the other way; also: potency is read from the fitted curve at half-maximal effect
#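 Antiviral activity was scored by luciferase reporter output from cells infected with HCVcc-Cre (~0.5 moi) in presence of compound, 44 h infection period, cells seeded 1,000/well 4 h prior.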
# FMDV inh = blocks foot and mouth disease virus | AID 1159524 | Potency, µM (highest dose often 57.9 µM), without a hit: at the top dose activity change, negative = inhibition, usual class: inhibitors | 410,000 compounds, 1.2% hits | FMDV antiviral cell-based qHTS; calls by dose curve; tested in HEK293T cells; also: read-out not given here; potency is read from the fitted curve at half-maximal effect; nearly all actives have a fitted effect of over 45% in size
# Marburg entry inh = inhibitors of Marburg virus binding or cell entry; Marburg virus pseudotyped entry inhibition, cell reporter; Potency, µM (top dose mostly 37.8 µM), inactives show top-dose activity change, negative = inhibition, most hits filed as inhibitors; 300,000 compounds, 1.8% hits; AID 540276; calls by dose curve; tested in HEK293 cells; also: potency is read from the fitted curve at half-maximal effect
# An asterisk follows results filed as active; ? = inconclusive; . = no result given; + = active, no number; ! = a repeat was not active; [ ] = remark or other dose. % is scaled to controls: 0 for no effect and ±100 for the full control effect.
SMILES,LASV entry inh,HCMV antiviral,HCV inh,FMDV inh,Marburg entry inh
Cc1cccc(N2CCN(C(=O)c3cccc(-n4c(C)nc5cccnc54)c3)CC2C)c1 (centres undefined),?,?,.,17.8µM*,.
C/C(=N\NC(=O)C(C)Oc1ccc([N+](=O)[O-])cc1)c1ccccn1 (centres undefined),11.6µM*,-104.4*,?,-26.2%,?
COCC(=O)N1[C@@H]2Cn3c(ccc(Br)c3=O)[C@H]1[C@@H](C(=O)OC)[C@@H]2CO,.,-8.1,.,.,.
O=C(Nc1cccc(Cl)c1Cl)c1cc(S(=O)(=O)N2CCCc3ccccc32)ccc1F,-15.4%[46.1 µM],-16.0,.,-13.5%,.
COc1cc(OC)c(NC(=O)N2CCCn3nc(C)cc32)cc1Cl,10.2%[46.1 µM],-3.4,.,-15.7%,.
CCn1c2ccccc2c2cc(/C=N/NC(=O)c3ccccc3C)ccc21,?,-23.1,5.62µM*,-9.2%,?
COC(=O)c1ccc(CNC(=O)c2ccc(S(=O)(=O)N(C)c3ccccc3OC)cc2)cc1,.,-13.5,8.91µM*,-25.0%,.
CC(C)(C)c1ccc(CN2C3=NCCCN3c3ccccc32)cc1,?,-85.0*,31.6µM*,?,2.59µM*
Cc1ccc(NC(=O)c2cccc(S(=O)(=O)N3CCN(c4ccc(F)cc4)CC3)c2)nc1,?,-77.3*,?,?,?
COc1ccc(-n2nnnc2SCC(=O)N2CCOCC2)cc1,.,78.7,7.0%,28.0%,.
COc1cc(/C=N/NC(=O)c2ccccc2)ccc1O,.,1.8,3.0%,30.8%,.
Cc1nc2c(C(=O)NCc3ccc4c(c3)OCO4)cnn2c(C)c1Cc1ccc(F)cc1Cl,-11.2%,-3.2,-8.7%,-7.6%,-21.4%
COc1cc(CNc2ccc3[nH]c(=O)[nH]c3c2)ccc1OCc1ccccc1F,-9.7%[46.1 µM],?,?,-15.2%,?
O=C(NC1CC1)c1ccc(-c2nc3ccccc3s2)s1,1.26µM*,-12.4,?,?,1.41µM*
Cc1cc(C)cc(OCC(=O)Nc2c(C)ccc3nsnc23)c1,8.5%[46.1 µM],-10.5,.,-29.8%,10.7%[46.1 µM]
COc1ccc(C2C(C(=O)/C=C/c3ccco3)=C(O)C(=O)N2CCN2CCOCC2)cc1 (centres undefined),2.1%,11.2,11.2µM*,-0.7%,?
NS(=O)(=O)c1ccc(NC(=O)CSc2nc3ccccc3n2-c2ccccc2)cc1,?,?,?,-3.1%,?
CCCc1c(-c2cccc(Cl)c2)ncn1Cc1ccccc1OC,.,-23.0,.,?,.
C=CCn1c(SCc2ccc(C#N)cc2)nnc1-c1cccc(OC)c1,-2.1%,-64.2*,-2.1%,0.0%,-19.6%[46.1 µM]
COc1ccc(/C=C/c2nc3ccccc3n2Cc2ccccc2OC)cc1,?,-97.9*,?,-26.6%,?
COc1ccc(Cl)cc1NC(=O)Cn1c(=O)n(Cc2nc(C)no2)c(=O)c2ccccc21,?,-19.9,.,-31.3%,.
S=C1NC[C@H](Cc2ccccc2)N1CC1CCN(CCCC2CCCCC2)CC1,.,-104.8*,.,.,.
COc1ccc(OC)c(Nc2cc(C)nc3ccc(C)cc23)c1,?,-13.4,22.4µM*,?,?
CC(=O)Nc1ccc(NC(=O)c2cc(C3CC3)nc3c2cnn3C(C)C)cc1,?,-5.5,10µM*,-28.6%,1.7%[46.1 µM]
COc1nc(N(C)S(=O)(=O)c2ccc(C)cc2)nc(C)c1Cl,-26.7%,-60.9*,?,-7.6%,-16.8%
SMILES,LASV entry inh,HCMV antiviral,HCV inh,FMDV inh,Marburg entry inh
COC(=O)C(c1ccccc1)(c1cn(C)c2ccccc12)C(Nc1ccc(OC)cc1)c1ccccc1 (centres undefined),.,-5.1,.,.,.
CCc1ccc(NC(=O)C(C)n2nnc3sc(-c4ccccc4)cc3c2=O)cc1 (centres undefined),-0.3%[46.1 µM],-4.2,.,-11.2%,-13.0%[46.1 µM]
Cc1ccc(NC(=S)NCc2ccccn2)cc1,6.0%,-16.9,4.2%,46.4%,-2.6%
COc1cccc(N2CCN(C(=O)CN3C(=O)NC(C)(c4ccc5ccccc5c4)C3=O)CC2)c1 (centres undefined),?,?,11.2µM*,?,?
Cc1nn(-c2nc3ccccc3[nH]2)c(N)c1-c1ccccc1,?,37.8,31.6µM*,-14.3%,?
Cc1ccc(C)c(CSCc2nc3ccccc3[nH]2)c1,.,-73.2*,?,?,.
COc1ccccc1C(c1nnnn1Cc1ccco1)N1CCN(c2cccc(C)c2C)CC1 (centres undefined),9.2µM*,-27.3,12.6µM*,-3.3%,?
COc1ccccc1/C=N/NC(=O)c1cccc(OC(F)(F)C(F)F)c1,-10.7%,-13.0,18.0%,20.0%,-4.2%
COc1cccc(Nc2ccc3cc(S(=O)(=O)N4CCC(C)CC4)ccc3n2)c1,-28.5%[46.1 µM],-86.7*,.,-15.0%,.
O=C1CCSc2ccc(S(=O)(=O)Nc3ccc(Cl)c(C(F)(F)F)c3)cc2N1,3.0%[46.1 µM],5.7,.,24.9%,.
Cc1ccccc1OCC(=O)Nc1ccc(OCc2cc(=O)n3ccsc3n2)cc1,-1.5%[46.1 µM],3.0,.,-17.4%,6.0%[46.1 µM]
NC(=O)Cc1ccccc1Oc1nccc(-c2c(-c3ccc(F)cc3)ncn2C2CCNCC2)n1,-15.5%,.,.,.,.
COc1cc(CNc2ccc3[nH]c(=O)[nH]c3c2)ccc1OCC(=O)NC(C)(C)C,?,-16.2,11.4%,-5.2%,-19.7%
O=C(Nc1cccc(-c2cccc(Cl)c2)c1)C1CCN(Cc2ccon2)CC1,.,-37.4,?,-23.5%,.
CCN1C(N(C)CCc2c[nH]c3ccccc23)=N[C@@H](c2cccc(C(F)(F)F)c2)C(C(=O)OC)=C1C,.,.,25.1µM*,-29.4%,.
CCOC(=O)c1ccc(N2Cc3ccccc3C2=NC(=O)c2cccs2)cc1,10µM*,-20.9,2.4%,8.2%,?
O=C1CN=C(c2ccc[nH]2)c2cc(Cl)ccc2N1,.,-94.3*,0.5%,-8.8%,.
O=C(NC1=C(Cl)CCCC1)NC1CCCCC1Cl (centres undefined),.,.,.,.,11.6%[46.1 µM]
COc1cc(C(=O)N2CCN(c3ncnc4sc(C)c(C)c34)CC2)cc(OC)c1OC,?,-79.4*,5.62µM*,11.2µM*,?
O=C(Nc1ccccc1)NC1CCS(=O)(=O)C1 (centres undefined),3.5%,20.8,6.5%,-24.2%,-1.7%
CCOC(=O)c1cccc(NC(=O)CN2CCN(c3ccc(OC)cc3)CC2)c1,1.12µM*,9.8,4.5%,-23.4%,-11.5%
CCOc1ccccc1N(C)C(=O)Cn1ncc2c([nH]c3ccccc32)c1=O,-19.6%[46.1 µM],-19.1,?,-16.9%,6.31µM*
O=C(Nc1cccc(-c2cccc(Cl)c2)c1)C1CCN(CC2CCOC2)CC1 (centres undefined),.,?,10µM*,27.7%,.
NC(=S)N/N=C/c1cccc(O)c1O,?,-100.4*,?,24.4%,?
Nc1nc(CN2CCN(c3ccccc3)CC2)nc(Nc2ccc(Cl)cc2)n1,.,-65.2*,12.6µM*,31.6µM*,.
